Only some compounds are listed: those with a hit (about 4% of all), similar ones and a draw of the others.
MLL AF4-AF9 inh: inhibitors of human MLL-AF4/AF9 interaction | inhibition, % at 10 µM | AID 651704 | AlphaScreen, biotin-AF4 peptide binding to FLAG-AF9 | actives 0.47% (n = 350,000);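 active means every replicate reaching a set inhibition limit, whatever the replicate mean, cut at about 25% in these data; inconclusive means mean inhibition reaches that limit but some replicates miss it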;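 further: 0% = plate neutral control median and 100% = total signal loss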
DENV2 CPE rescue: protects cells from dengue virus 2 cytopathic effect; DENV2-infected cells, cytopathic effect rescue, plate reader; CPE inhibition, % at 9.99 µM; actives 1.7% (n = 350,000); AID 651640; in the data active means CPE inhibition above about 20%, passing the limit was not always enough; inconclusive means no clear call, values can overlap the other calls; tested in BHK-21 cells;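 further: 0% = median of neutral control wells and 100% = median of positive control wells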
RAD52 inh: inhibitors of human RAD52 DNA annealing; inhibition, % at 18.7 µM; actives 0.46% (n = 360,000); recombinant RAD52 DNA annealing, FRET fluorescence; P43351;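 active means every replicate showing at least 50% inhibition; inconclusive means mean inhibition at least 50% but not in every replicate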
Target sequence (P43351 whole entry, looked up): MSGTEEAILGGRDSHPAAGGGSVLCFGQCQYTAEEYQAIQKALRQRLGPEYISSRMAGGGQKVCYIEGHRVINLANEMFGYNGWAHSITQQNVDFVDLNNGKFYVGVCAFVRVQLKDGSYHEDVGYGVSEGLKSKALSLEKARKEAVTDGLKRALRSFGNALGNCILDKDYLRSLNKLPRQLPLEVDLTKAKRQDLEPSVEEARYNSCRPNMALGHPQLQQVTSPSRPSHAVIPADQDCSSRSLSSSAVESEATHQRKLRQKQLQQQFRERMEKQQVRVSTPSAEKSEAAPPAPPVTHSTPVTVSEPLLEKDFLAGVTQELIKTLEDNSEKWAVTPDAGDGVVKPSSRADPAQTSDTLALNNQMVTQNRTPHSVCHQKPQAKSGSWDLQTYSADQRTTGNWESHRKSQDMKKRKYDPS
FGF22 binding: binders of recombinant human FGF22 by thermal shift; Q9HCT0; SYPRO orange fluorescence; percent of sucrose octasulfate shift, DMSO zero; activity (Tm shift, normalised), % at 9.99 µM; actives 1.5% (n = 340,000);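 active means mean Tm shift, scaled 0 neutral to 100 positive control, at about 1.3% or above, every replicate too, limit read from the data; inconclusive means no clear call, values can overlap the other calls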
Target sequence (Q9HCT0 whole entry, looked up): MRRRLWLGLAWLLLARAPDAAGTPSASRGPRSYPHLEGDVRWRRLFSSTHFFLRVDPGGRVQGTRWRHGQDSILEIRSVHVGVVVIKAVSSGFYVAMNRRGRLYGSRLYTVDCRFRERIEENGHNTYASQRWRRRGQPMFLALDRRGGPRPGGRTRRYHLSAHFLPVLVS
ERAP1 inh: ERAP1 (human) enzyme inhibition; Q9NZ08; actives 0.15% (n = 340,000); inhibition, % at 10.7 µM; recombinant ERAP1, Leu-AMC fluorescence, 60 min;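 active means mean replicate inhibition of at least 30%, or all replicates individually reaching that 30% level; inactive means mean below 30% and not every replicate reaching it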;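 further: 0% = neutral control wells and 100% = L-leucinethiol positive control wells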
The depositor's hits bear a star; ? = inconclusive; · = no result given; ! = repeats disagree.

SMILES	MLL AF4-AF9 inh	DENV2 CPE rescue	RAD52 inh	FGF22 binding	ERAP1 inh
C[C@@H]1CN([C@H](C)CO)S(=O)(=O)c2ccc(C#CC3(O)CCCC3)cc2O[C@@H]1CN(C)C(=O)Cc1cccnc1	0	1	3	0	-1
Cc1cccn2c(=O)c3cc(C(=O)NCC4CCCO4)c(=N)n(Cc4cccnc4)c3nc12 (centres undefined)	·	·	-38	·	105*
O=c1oc2c(CN3CCN(CCO)CC3)c(O)ccc2cc1-c1ccccn1	-1	1	1	0	98*
COc1ccc(S(=O)(=O)Nc2ccc3c(c2)CC(=O)N([C@@H](C)CO)C[C@H](C)[C@H](CN(C)C(=O)Nc2ccc4c(c2)OCO4)O3)cc1	0	-12	-5	0	4
CCCC(=O)N1CCC2(CC1)CN(C(=O)c1ccc(F)cc1)[C@H](CO)c1[nH]c3cc(OC)ccc3c12	-3	-6	3	0	-3
C[C@@H]1CN([C@@H](C)CO)S(=O)(=O)c2ccc(-c3ccccc3)cc2O[C@H]1CN(C)CC1CCCC1	0	39*	3	0	-3
O=C(Nc1nc(-c2ccccc2)cs1)c1ccc(S(=O)(=O)N2CCc3ccccc32)cc1	5	?	-7	0	4
CCN(CC)S(=O)(=O)c1cccc(C(=O)c2c(C)cc3ccccn23)c1	7	7	-14	43*	-5
C[C@@H]1CN([C@H](C)CO)C(=O)c2cc(N(C)C)ccc2O[C@@H]1CN(C)Cc1ccc(Oc2ccccc2)cc1	52*	-6	17	0	-1
CC(C)C#Cc1cnc2c(c1)C(=O)N([C@@H](C)CO)C[C@H](C)[C@H](CN(C)C(=O)Nc1ccc(F)cc1)O2	0	1	15	0	5
CCC(=O)N[C@@H]1C[C@@H]2O[C@H](CO)CC[C@@H]2O[C@@H]1CCc1ccc(-c2cccc(OC)c2)cc1	1	2	-11	·	-1
COc1ccc(CN(C)C[C@H]2OCCCC[C@H](C)Oc3ccc(NC(=O)CCC(F)(F)F)cc3C(=O)N([C@@H](C)CO)C[C@@H]2C)cc1	3	44*!	3	0	2
CC(=O)N1[C@H](C(=O)NC2CCC2)[C@@H](CO)[C@@H]2Cn3c(ccc(C4=CCCC4)c3=O)[C@@H]21	-5	19	-25	·	-1
CC(=O)N1CC2(C1)[C@@H](c1ccc(-c3ccc(C#N)cc3)cc1)[C@H](CO)N2C(=O)C1CC1	0	6	-18	0	·
COC(=O)C1=C(C)N(Cc2ccc(C(F)(F)F)cc2)C(=NCc2ccccc2)NC1c1cccc(F)c1 (centres undefined)	5	-11	-11	44*	-2
Nc1[nH]c(C(=O)c2ccc(Br)cc2)c(-c2ccncc2)c1C(=O)NCCc1c[nH]c2ccccc12	·	20*	-9	0	1
COc1cc(=O)n(C)c2ccccc12	-8	6	-12	0	-3
CO[C@@H]1CN(C)C(=O)c2cc(NC(=O)c3ccc4c(c3)OCO4)ccc2OC[C@@H](C)N(CCC(F)(F)F)C[C@@H]1C	0	36*	-2	0	-3
O=C(O)c1ccccc1C(=O)OC1CCCC2CCCC21 (centres undefined)	-61	0	-11	43*	-6
C[C@@H]1CN([C@H](C)CO)C(=O)c2cc(NS(=O)(=O)c3cn(C)cn3)ccc2O[C@H]1CN(C)Cc1ccc(C(=O)O)cc1	-1	-2	-13	-1	-4
CC(C)NC(=O)Nc1cccc2c1O[C@H](CN(C)S(=O)(=O)c1ccccc1)[C@H](C)CN([C@H](C)CO)C2=O	-1	2	8	0	0
COc1cccc(S(=O)(=O)N[C@H]2C=C[C@@H](CC(=O)NCc3ccccc3)O[C@H]2CO)c1	-2	-6	-9	0	-3
CCC(=O)NCCCNc1nc2c(C)cccc2cc1C#N	-1	-3	-16	43*	3
CCOC(=O)C1=C(C)NC(=O)NC1C(C)C (centres undefined)	-1	-18	-16	0	4
O=C(Nc1ccccc1F)N1C[C@@H]2N[C@H](C1)C2c1ccc(/C=C/c2ccccc2)cc1 (some centres undefined)	8	1	69*	·	2
SMILES	MLL AF4-AF9 inh	DENV2 CPE rescue	RAD52 inh	FGF22 binding	ERAP1 inh
CC1CN(S(=O)(=O)c2ccc(C(=O)Nc3nc(-c4cc5ccccc5o4)cs3)cc2)CC(C)O1 (centres undefined)	-1	0	-6	44*	-2
O=C(CCNc1n[nH]c(=O)[nH]c1=O)N/N=C/c1ccc(C(F)(F)F)cc1	0	3	-7	43*	3
CC1CN(C(=O)c2cc3cc([N+](=O)[O-])ccc3s2)CC(C)O1 (centres undefined)	1	5	0	44*	0
CO[C@@H]1CN(C)C(=O)c2ccc(NC(=O)C3CC3)cc2OC[C@@H](C)N(CCc2ccccc2)C[C@H]1C	4	3	-3	-1	-3
COc1ccc(CN(C)C[C@H]2Oc3ccc(NS(=O)(=O)c4c(C)noc4C)cc3C(=O)N([C@@H](C)CO)C[C@@H]2C)cc1	-2	25*	2	0	2
C[C@@H]1CCCCO[C@H](CN(C)Cc2ccc(Cl)c(Cl)c2)[C@H](C)CN([C@@H](C)CO)C(=O)c2cc(NS(C)(=O)=O)ccc2O1	7	16	6	0	-1
Oc1c(CNc2ccccc2)cc(COCc2ccccc2)c2cccnc12	68*	-11	-41	41	-2
O=[N+]([O-])c1ccccc1/C=C/CN1CCN(Cc2ccc3c(c2)OCO3)CC1	2	47*	-9	0	-7
CCCCC(NC(=O)Cc1c(C)c2cc3c(C)c(C)oc3c(C)c2oc1=O)C(=O)O (centres undefined)	-3	5	-6	0	-1
COc1cccc(-c2ccc3n(c2=O)C[C@H]2[C@H](CO)[C@@H](C(=O)N(C)C)N(C(=O)C4CCC4)[C@@H]32)c1	-18	18	11	0	4
Cc1noc(C)c1NC(=O)N(C)C[C@@H]1Oc2c(NC(=O)c3ccc(-c4nccs4)cc3)cccc2C(=O)N([C@H](C)CO)C[C@@H]1C	-5	33*	-13	-1	-2
CCCC(=O)Nc1ccc2c(c1)OC[C@H](C)N(C(=O)c1ccccn1)C[C@H](C)[C@H](OC)CN(C)C2=O	-33	-13	2	0	-4
O=C(c1ccc2c(c1)OCO2)N1CCCCN2[C@H](CO)[C@@H](c3ccc(-c4ccccc4)cc3)[C@@H]2C1	-7	27*	-27	1	0
O=C(C[C@H]1CC[C@H]2[C@@H](COC[C@H](O)CN2Cc2nccs2)O1)NCc1ccc(Cl)cc1	-1	-4	-11	0	2
C[C@@H]1CCCCO[C@H](CN(C)S(=O)(=O)c2ccc(F)cc2)[C@@H](C)CN([C@H](C)CO)C(=O)c2cc(NS(=O)(=O)c3cn(C)cn3)ccc2O1	-13	23*	-4	1	-4
CC(=O)N1[C@@H]2Cn3c(cccc3=O)[C@H]1[C@@H](C(=O)N[C@@H](C)c1ccccc1)[C@@H]2CO	0	5	28	·	-4
O=C(C[C@@H]1CC[C@H]2[C@@H](COC[C@@H](O)CN2Cc2ccc3c(c2)OCO3)O1)Nc1ccc(-c2ccccc2)cc1	·	2	·	1	·
C[C@@H]1CCCCO[C@@H](CN(C)Cc2ccccc2)[C@@H](C)CN([C@H](C)CO)C(=O)c2cc(NC(=O)c3ccccc3)ccc2O1	·	100*	·	0	·
Cc1noc(C)c1NC(=O)N(C)C[C@H]1Oc2c(NC(=O)Nc3ccc4c(c3)OCO4)cccc2C(=O)N([C@H](C)CO)C[C@H]1C	0	24*	4	0	-1
N/C(=N\OC(=O)c1ccc2ccccc2c1)c1ccncc1	-1	7	-7	1	0
